Experiment [1] is described as follows: Her2 expression decrease, cell viability multiplex – SKBR3 breast tumor cells, AlphaScreen, ATP viability, primary screen (AID 461;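 active means Her2 level under about 52% in both replicate screens, with viability over 70% of control, limit read from the data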;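 on Her2 level: lower value means less Her2 protein in the cells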;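 on viability: percent of carrier control wells set as 100% viability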). As to conditions: SKBR3 Her2 protein level, 18-24 h, measured here: SKBR3 viability, ATP luminescence, at 10 µM. In general terms: In Alpha technology, singlet oxygen from a donor bead excites a nearby acceptor bead.
Experiment [2] has as its target Receptor tyrosine-protein kinase erbB-2 (Homo sapiens) (UniProt P04626). The experiment is described as above. To be noted: 18-24 h, at 10 µM, stronger effect = lower value.
Experiment [3] is described as follows: reduced viability of SK-BR-3 breast cancer cells – cell-based, 24 h, human, pilot screen (AID 572;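 active means viability at or below 10% of carrier control in both of two separate runs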;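 further: compound exposure lasted between 18 and 24 h rather than exactly 24 h; 100% = carrier-treated control wells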). To be noted: SK-BR-3 viability, CellTiter-Glo luminescence, at 10 µM, stronger effect = lower value.
Experiment [4] can be described thus: HUVEC growth inhibition – cell-based, human, primary screen (AID 575;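 active means viability at or below 30% in both replicate assays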;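 further: 100% = median of untreated cell wells with 0.1% DMSO on each plate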). As to conditions: HUVEC proliferation, CellTiter-Glo luminescence, 72 h; at 10 µM; stronger effect = lower value. On the technique in general: ATP-based viability assays read luminescence as a measure of living cells.
A short description of experiment [5]: H69AR cell proliferation blockers – human, duplicate replicates, primary screen (AID 580;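 active means viability at or under a set limit in both replicates, limit being median viability minus 3 SD, cut at about 48% in these data, passing the limit was not always enough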;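 further: 100% = mean luminescence of untreated wells and 0% = no signal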). To be noted: H69AR lung tumor cells viability, ATP luminescence, 72 h; at 10 µM; stronger effect = lower value.
Experiment [6] can be described thus: MRP1 drug-resistance reversers in H69AR cells – cell-based, doxorubicin co-treatment, pilot screen (AID 601;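 active means viability loss from added drug above about 55%, and viability with drug at most 40%, in both replicates, limit read from the data, passing the limit was not always enough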). To be noted: CellTiter-Glo, 72 h, at 10 µM; for differential viability (reversal): stronger effect = higher value.
A short description of experiment [7]: yeast transport mutant growth inhibition pilot in 384-well plates, post-Golgi transport modulator project (AID 636; in the data active means inhibition above about 31%). To be noted: absorbance 615 nm, about 18 h, stronger effect = higher value.
A short description of experiment [8]: growth suppression of yeast trafficking mutant, preliminary HTS, modulators of trafficking downstream of Golgi apparatus project, 1536-format plate, OD 615 nm (AID 637; in the data active means inhibition above about 30%). To be noted: yeast transport mutant growth, absorbance 615 nm, 18 h; stronger effect = higher value.
A short description of experiment [9]: S. cerevisiae growth inhibition in permissive medium (OD615), pilot counter-assay for S. cerevisiae lifespan shortening project, permissive growth control (AID 705;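 active means growth inhibition above 25% in both replicates, a cutoff set 3 SD above the mean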). As to conditions: OD615, 24 h, at 10 µM, stronger effect = higher value.
Experiment [10] can be described thus: S. cerevisiae growth inhibition in restrictive medium, OD615, pilot screen, restrictive growth control, yeast lifespan reduction project (AID 706;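 active means growth inhibition above a set limit, 3 SD over mean compound inhibition, in both replicates, cut at about 43% in these data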;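 further: modified DeaD lifespan yeast strain shifted to restrictive glucose medium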). As to conditions: OD615, 48 h, at 10 µM, stronger effect = higher value.
Experiment [11] is described as follows: doxorubicin toxicity protection in MRP-1 cells – H69AR cells, CellTiter-Glo, duplicate, MRP-1 activator project, pilot screen (AID 807;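 active means viability increase at or above a cutoff of the median across tested compounds plus 3 SD, cut at about 8.5% in these data, passing the limit was not always enough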;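 further: compound pretreatment 18-22 h then 72 h combined with doxorubicin; 0% = doxorubicin alone and 100% = vehicle without doxorubicin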). As to conditions: H69AR viability with doxorubicin, CellTiter-Glo luminescence; at 10 µM; stronger effect = higher value.
Experiment [12] can be described thus: viability of HCT116 without oncogenic beta-catenin – human colon tumor cells, pilot screen (AID 823;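 active means cell viability at or below a set limit in both duplicate runs, the limit being the all-compound median minus 4 SD, cut at about 23% in these data, passing the limit was not always enough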;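 further: 0% = wells killed by 20 µM Hyamine and 100% = untreated DMSO cell wells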). As to conditions: HCT116 beta-catenin knockout viability, CellTiter-Glo, 60 h; at 10 µM; stronger effect = lower value.
Experiment [13] can be described thus: viability of PTEN-null HCT116 cells – cell-based, HCT116 clonal line, CellTiter-Glo, pilot screen (AID 824).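 Further: 0% = 20 µM Hyamine control and 100% = vehicle cell control.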 As to conditions: HCT116 PTEN-deleted viability, 60 h, at 10 µM, stronger effect = lower value.
Experiment [14] in a line: RAM pathway blockade in budding yeast – dse1pr::URA3 reporter, 5-FOA selection, pilot screen (AID 869;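 active means inhibition over a set limit, the all-compound mean plus 3 SD, in both replicate runs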;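 further: 0% = DMSO wells with no growth and 100% = 10 µM 1-NA-PP1 with full growth; RAM network block rescues cells from 5-FOA so hits raise OD615 growth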). To be noted: S. cerevisiae dse1pr::URA3 5-FOA growth, OD615, 2 d; at 10 µM; stronger effect = higher value; strain carries analog-sensitive mutant Cbk1 kinase.
A short description of experiment [15]: RAM signaling pathway blockade in yeast – S. cerevisiae, Pdr1DBD-CYC8 efflux-inhibited sensitized strain, primary screen (AID 1298;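 active means RAM network inhibition above 8.4% in each of two replicates, 3 SD over the compound average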;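 further: 0% = DMSO untreated cells without growth and 100% = 10 µM 1-NA-PP1 full growth; higher means more yeast growth rescued from 5-FOA killing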). As to conditions: S. cerevisiae cbk1-as DSE1-URA3 strain, 5-FOA growth OD615, 2 d; at 50 µM; stronger effect = higher value.
[16] abbreviates: H69AR cells + 2 uM doxorubicin, measured here: viability with 2 uM doxorubicin, stronger effect = lower value.
Setting [17] is: H69AR cells, compound alone cytotoxicity.

We go through 4 compounds from PubChem BioAssay.

Inconclusive results are not listed. Active and inactive are the calls of the source.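 How the source made its calls, unless noted: active means viability at or below 27.92% in each of two runs, the all-compound median minus 4 SD; inconclusive means no clear call, values can overlap the other calls; inactive means the rest.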

Receptor tyrosine-protein kinase erbB-2 (Homo sapiens), sequence (P04626 whole entry, looked up): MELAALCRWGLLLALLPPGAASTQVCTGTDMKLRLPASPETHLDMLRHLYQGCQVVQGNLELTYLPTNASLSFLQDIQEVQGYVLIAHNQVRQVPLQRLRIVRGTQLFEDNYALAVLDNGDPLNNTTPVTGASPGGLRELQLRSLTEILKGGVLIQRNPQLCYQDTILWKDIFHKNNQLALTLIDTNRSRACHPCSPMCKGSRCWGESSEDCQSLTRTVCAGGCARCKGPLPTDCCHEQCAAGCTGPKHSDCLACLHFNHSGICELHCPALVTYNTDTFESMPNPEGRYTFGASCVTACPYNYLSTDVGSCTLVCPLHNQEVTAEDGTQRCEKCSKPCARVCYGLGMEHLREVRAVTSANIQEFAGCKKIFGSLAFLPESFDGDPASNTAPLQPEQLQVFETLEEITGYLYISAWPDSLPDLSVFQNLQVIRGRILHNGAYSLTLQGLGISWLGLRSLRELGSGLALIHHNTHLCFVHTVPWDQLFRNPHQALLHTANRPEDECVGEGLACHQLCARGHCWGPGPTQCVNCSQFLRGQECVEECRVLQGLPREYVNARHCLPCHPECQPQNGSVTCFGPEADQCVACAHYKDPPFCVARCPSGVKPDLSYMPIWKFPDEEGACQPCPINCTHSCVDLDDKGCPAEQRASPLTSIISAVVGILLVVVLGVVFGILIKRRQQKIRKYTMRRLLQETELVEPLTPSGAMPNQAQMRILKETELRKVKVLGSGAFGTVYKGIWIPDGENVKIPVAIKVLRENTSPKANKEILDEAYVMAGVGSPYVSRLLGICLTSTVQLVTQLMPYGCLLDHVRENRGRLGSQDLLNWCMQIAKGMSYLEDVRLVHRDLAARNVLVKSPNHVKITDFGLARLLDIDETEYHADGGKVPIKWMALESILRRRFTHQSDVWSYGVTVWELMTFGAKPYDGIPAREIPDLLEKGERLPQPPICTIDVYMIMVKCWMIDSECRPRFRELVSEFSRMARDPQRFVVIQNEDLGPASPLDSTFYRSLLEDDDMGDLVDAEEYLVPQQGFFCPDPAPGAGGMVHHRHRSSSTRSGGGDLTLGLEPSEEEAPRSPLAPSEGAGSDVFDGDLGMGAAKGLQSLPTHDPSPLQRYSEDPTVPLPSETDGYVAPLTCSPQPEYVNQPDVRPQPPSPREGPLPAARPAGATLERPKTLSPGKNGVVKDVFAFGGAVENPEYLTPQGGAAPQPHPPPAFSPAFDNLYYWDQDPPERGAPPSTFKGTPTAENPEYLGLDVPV

A word on the viability: it is a read-out of living cells in per cent, often relative to untreated cells. What is called inhibition is the drop in the measured response relative to a control, in per cent. With `O=c1c(-c2ccccc2)coc2c(CN3CCOCC3)c(O)ccc12`, the viability in experiment [1] is 110%; in experiment [3] it was 110% (inactive); in experiment [4] it was 96.4% (inactive); in experiment [5] it was 99% (inactive); in experiment [6] (setting [16]), 100%; in [6] (setting [17]) it was 99%. Moreover, the viability in experiment [12] was 91.7% (inactive); in experiment [13], 99.7% (inactive). Also, in [2], the Her2 level is 105% (inactive). In addition, in experiment [6] (H69AR cells + 2 uM doxorubicin), the differential viability (reversal) is -1.39% (inactive). Further, the values for the inhibition in experiment [7], in experiment [8] and in experiment [14] were 0.95% (inactive), -7.87% (inactive) and 0.58% (inactive), respectively. The values for the growth inhibition in experiment [9] and in [10] were -9.23% (inactive) and 4.11% (inactive), respectively. The viability increase in experiment [11] was -4.13% (inactive). Also, the RAM network inhibition in experiment [15] was -0.61% (inactive).
For `O=C(OCN1C(=O)c2ccccc2C1=O)C1CCCCC1`, the viability is 82% in experiment [1]; 82% (inactive) in experiment [3]; 87.3% (inactive) in [4]; 87.6% (inactive) in experiment [5]; 100% in experiment [6] (setting [16]); 87.6% in [6] (setting [17]). The results for the viability in experiment [12] and in experiment [13] were 90.2% (inactive) and 91% (inactive), respectively. For the same compound, in experiment [2], the Her2 level is 97.5% (inactive). Also, in experiment [6] (H69AR cells + 2 uM doxorubicin), the differential viability (reversal) was -12.9% (inactive). Besides, the inhibition was 3.08% (inactive) in experiment [7], -7.17% (inactive) in experiment [8] and 1.03% (inactive) in experiment [14]. Besides, the values for the growth inhibition in [9] and in experiment [10] were 0.93% (inactive) and -9.12% (inactive), respectively. Besides, the viability increase in experiment [11] is -2.19% (inactive). Also, the RAM network inhibition in experiment [15] is 0.77% (inactive).
Regarding `Cn1c(=O)oc2cc(S(=O)(=O)NC3CCN(Cc4ccccc4)CC3)ccc21`, the viability was 103% in experiment [1]; 103% (inactive) in experiment [3]; 90.9% (inactive) in experiment [4]; 108% (inactive) in experiment [5]; 93.2% in experiment [6] (setting [16]); 108% in [6] (setting [17]). Besides, the figures for the viability in [12] and in [13] were 92% (inactive) and 94.7% (inactive), respectively. For the same compound, the Her2 level in experiment [2] is 96% (inactive). Also, the differential viability (reversal) in [6] (H69AR cells + 2 uM doxorubicin) was 14.4% (inactive). For the same compound, the figures for the inhibition in experiment [7], in experiment [8] and in experiment [14] were -0.51% (inactive), -1.17% (inactive) and 1.28% (inactive), respectively. The growth inhibition in experiment [9] is -5.47% (inactive); in [10], -3.98% (inactive). For the same compound, the viability increase in [11] was -1.57% (inactive). Besides, in experiment [15], the RAM network inhibition is 3.24% (inactive).
Turning to `COc1cccc(C2C(C(N)=O)=C(C)Nc3nc(-c4ccccc4Cl)nn32)c1` (stereo not drawn), the viability was 79.5% in experiment [1]; 79.5% (inactive) in experiment [3]; 69.3% (inactive) in [4]; 92.1% (inactive) in experiment [5]; 76.4% in experiment [6] (setting [16]); 92.1% in experiment [6] (setting [17]). The viability in experiment [12] was 67.2% (inactive); in [13] it was 72.2% (inactive). Moreover, the Her2 level in experiment [2] is 92.5% (inactive). In experiment [6] (H69AR cells + 2 uM doxorubicin), the differential viability (reversal) is 15.7% (inactive). Also, the inhibition in [7] is -5.33% (inactive); in experiment [8], -2.83% (inactive); in experiment [14], -0.135% (inactive). Besides, the growth inhibition was -0.045% (inactive) in experiment [9] and -2.87% (inactive) in [10]. In addition, the viability increase in [11] is -2.66% (inactive). Also, the RAM network inhibition in experiment [15] was 2.34% (inactive).
